HTR5A ag ctr: activates human HTR5A in OPRM1-OPRD1 agonist counter-screen. activation, % at 9.3 µM. P47898. HTR5A agonist assay, luminescence, cell-based. 0.61% of 340,000 active; in the data active = activation mostly above about 9.5%, no sharp cut-off; inactive = mostly below about 7.6%;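 note: 0% = cells with vehicle only and 100% = reference agonist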
Target sequence (P47898 whole entry, looked up): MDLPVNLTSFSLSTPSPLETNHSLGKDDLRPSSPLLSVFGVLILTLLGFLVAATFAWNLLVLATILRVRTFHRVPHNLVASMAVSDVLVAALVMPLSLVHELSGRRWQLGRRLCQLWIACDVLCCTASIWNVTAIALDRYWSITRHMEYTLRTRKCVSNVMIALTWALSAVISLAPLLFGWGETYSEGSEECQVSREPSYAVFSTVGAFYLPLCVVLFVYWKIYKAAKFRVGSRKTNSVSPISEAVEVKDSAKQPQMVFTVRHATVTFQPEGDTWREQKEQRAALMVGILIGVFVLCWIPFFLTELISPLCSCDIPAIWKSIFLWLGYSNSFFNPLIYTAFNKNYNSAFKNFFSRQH
MOR-DOR ag: OPRM1-OPRD1 heterodimerization agonism | P35372+P41143 | cells, luminescence | activation, % at 9.3 µM | 0.3% of 340,000 active | AID 504326; in the data active = activation above about 18%;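 note: 0% = vehicle-treated cells and 100% = reference agonist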
MOR-DOR inv ag: mu-delta opioid heterodimer inverse agonism. P35372+P41143. inhibition, % at 9.3 µM. cell-based MOR-DOR heterodimer luminescence. 0.21% of 340,000 active; in the data active = inhibition above about 22%, passing the limit was not always enough;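 note: 0% = cells with DMSO and 100% = wells without cells with DMSO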
HTR5A inv ag: HTR5A inverse agonism, opioid heterodimer counter-screen. 0.083% of 340,000 active. P47898. inhibition, % at 9.3 µM. HTR5A cell line, luminescence; in the data active = inhibition mostly above about 23%, no sharp cut-off; inactive = mostly below about 18%;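 note: 0% = cells with DMSO and 100% = no-cell wells with DMSO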
MOR-DOR inv conf: OPRM1-OPRD1 heterodimer inverse agonism, confirmation | AID 504900 | 20% of 580 active | inhibition, % at 9.3 µM | shares compounds with MOR-DOR inv ag | cells expressing OPRM1/OPRD1 heterodimer, luminescence; in the data active = inhibition above about 32%;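 note: 0% = cells with DMSO and 100% = wells lacking cells with DMSO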
HTR5A inv ctr2: inverse agonist of human HTR5A in OPRM1-OPRD1 counter-screen. shares compounds with MOR-DOR inv ag. HTR5A-expressing cells, luminescence, inverse agonism. inhibition, % at 9.3 µM. 580 tested, under 10 active; call rule not given here;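 note: 0% = cells with DMSO and 100% = no-cell wells with DMSO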
* = called active by the depositor; i = inactive; . = not tested or not shown. Sampled rows, rich in hits. Any-hit rate of the full collection: about 1.1%.

SMILES | HTR5A ag ctr | MOR-DOR ag | MOR-DOR inv ag | HTR5A inv ag | MOR-DOR inv conf | HTR5A inv ctr2
O=C(CC1(O)C(=O)Nc2ccccc21)c1cccc(Br)c1 (stereo not given) | -4 | -6 | 33* | 13 | 15 | 11
O=C(Nc1ccncc1)C1c2ccccc2Oc2ccccc21 | -2 | -7 | 36* | 1 | 11 | 6
CC(=O)Oc1ccc(OC(C)=O)c(SCCCCCN2CCOCC2)c1 | 2 | -6 | 29* | -10 | -14 | -3
Cc1cc(C(=O)NNc2ccc(Cl)cc2)no1 | 3 | -7 | 35* | 12 | 23 | 9
O=C(C(=O)c1cccnc1)c1cccnc1 | -3 | -7 | 36* | 13 | i | 2
CCN(CC)C(=O)CN1C(=O)C(=O)c2ccccc21 | -1 | -8 | 38* | 3 | 14 | 8
Cn1cnc([N+](=O)[O-])c1S(=O)(=O)Oc1ccc(Cl)cc1 | -6 | -8 | 40* | 24 | -24 | 20
CCOc1ccc(NC(=O)C2CCN(S(=O)(=O)c3ccc4c(c3)C(C)(C)C(=O)N4C)CC2)cc1 | 6 | -2 | 15 | -17 | . | .
Cc1cccc(C)c1N=C1C(=O)Nc2ccccc21 | -7 | -9 | 46* | 28 | -26 | -3
COc1ccc(NC(=O)N2CCN(c3ccc([N+](=O)[O-])cc3)CC2)cc1OC | 5 | 0 | 2 | -33 | . | .
CCCOc1ccc(Br)cc1/C=N/NC(=O)c1cc(OC)c(OC)c(OC)c1 | 4 | 3 | -18 | -27 | . | .
COc1ccccc1NC(=O)CSc1nc2ccccc2nc1N1CC(C)OC(C)C1 (stereo not given) | -2 | 1 | -6 | 5 | . | .
CCOc1ccc2nc(-c3cc(NC(C)=O)ccc3O)sc2c1 | 1 | -4 | 27* | 7 | -13 | -11
c1cncc(-c2nnc(-c3cccnc3)nn2)c1 | -7 | -15 | 86* | 18 | -33 | 18
CCCc1nc2ccc(NC(=O)c3cccs3)cc2c(=O)n1Cc1ccccc1Cl | -3 | 0 | -2 | 13 | . | .
O=C(CNC(=O)c1ccc(Cl)cc1Cl)OCCCn1c(=O)[nH]c2ccccc21 | -6 | -1 | 5 | -14 | . | .
Cc1ccc2c(c1)C(=O)C(=O)N2CCCOc1ccccc1 | 3 | -6 | 31 | -21 | . | .
O=C(CCc1ccccc1)OCC(=O)c1cccc([N+](=O)[O-])c1 | 0 | -11 | 54* | 50 | 31* | 20
Cc1ccc(Cl)c2c1NC(=O)C2=O | -4 | -19 | 86* | 23 | 74* | 9
COCCNC(=O)CSc1nc(N)c(NC(=O)c2ccccc2F)c(=O)[nH]1 | 3 | -1 | 3 | 0 | . | .
Cc1ccc(S(=O)(=O)Nc2ccccc2-c2ccccc2NS(=O)(=O)c2ccc(C)cc2)cc1 | 5 | -2 | 9 | -11 | . | .
COc1cc(OC)cc(C(=O)N[C@H](C(=O)Nc2c(C)n(C)n(-c3ccccc3)c2=O)C(C)C)c1 | -7 | -3 | 12 | 19 | . | .
O=C(Nc1c(C(=O)O)[nH]c2ccccc12)NC1CCCCC1 | 1 | -7 | 32* | 4 | -74 | -7
COC(=O)CN1C(=O)C(O)(CC(=O)c2cccc(Br)c2)c2ccccc21 (stereo not given) | -7 | -8 | 43* | 21 | 17 | 7
COC(=O)c1[nH]c(=O)c2ccccc2c1O | -5 | -10 | 42* | 12 | -152 | -8
SMILES | HTR5A ag ctr | MOR-DOR ag | MOR-DOR inv ag | HTR5A inv ag | MOR-DOR inv conf | HTR5A inv ctr2
CCCC(C)NNC(=O)c1cc2ccccc2[nH]1 (stereo not given) | -3 | 1 | -7 | -3 | . | .
O=[N+]([O-])c1ccccc1Nc1nc(-c2cccnc2)cs1 | -1 | -1 | 6 | 3 | . | .
COc1cccc(N2CCN(S(=O)(=O)c3ccc4c(c3)NC(=O)C(C)C(=O)N4)CC2)c1 (stereo not given) | 2 | -2 | 10 | -24 | . | .
Cc1cc(O)c(/C=N/Nc2ccc(Cl)cc2)c(=O)o1 | -1 | -9 | 46* | 3 | -5 | -3
CCN(Cc1nc2cc(Cl)ccc2c(=O)[nH]1)C(=O)c1nn(C)c(=O)c2ccccc12 | 4 | 1 | -4 | 7 | . | .
COc1ccccc1N1C(=O)CC(N2CCN(c3ccc([N+](=O)[O-])cc3)CC2)C1=O (stereo not given) | 2 | -5 | 23 | -6 | . | .
Cc1ccc(C(=O)COC(=O)CCC(=O)Nc2ccccc2Cl)cc1[N+](=O)[O-] | -2 | -9 | 45* | 6 | -9 | -25
O=C(NCc1ccccn1)c1c(-c2ccccc2)sc2ccccc12 | 1 | -2 | 13 | 2 | . | .
CCc1cccc2c1NC(=O)C2=O | -3 | -12 | 61* | 14 | i | -1
OCC1OC(Oc2c[nH]c3ccccc23)C(O)C(O)C1O (stereo not given) | 1 | -11 | 58* | -3 | -5 | 20
Cc1ccc(N=C2C(=O)Nc3ccccc32)cc1 | -2 | -10 | 49* | 8 | -71 | 9
CCC(C)c1ccc(NC(=S)N2CCN(S(C)(=O)=O)CC2)cc1 (stereo not given) | 0 | 0 | 2 | 8 | . | .
CC(=O)NC(=S)NNC(=O)CCc1ccccc1 | -3 | -5 | 24 | 7 | . | .
O=C(Cc1ccccc1)NNc1ccc2ccccc2c1 | 1 | -6 | 33* | 16 | -29 | 2
COc1ccc(CNC(=S)NNC(=O)c2cc3ccccc3o2)cc1 | -4 | 0 | 0 | 11 | . | .
COc1ccccc1NC(=O)COC(=O)CN1C(=O)C(=O)c2ccccc21 | 1 | -8 | 57* | 10 | 8 | 6
O=C1CCN(Cc2ccc(O)cc2)CCN1[C@H](CO)c1ccccc1 | 4 | 0 | 3 | -10 | . | .
CC(C)(C)c1cc(Cl)c(O)c(NC(=S)NC(=O)c2cccnc2)c1 | -4 | -10 | 47* | 12 | 6 | 9
COC(=O)c1ccc(NC(=S)NC(=O)c2cccnc2)cc1 | -7 | -6 | 28* | -4 | 16 | 4
CCOCCCNC(=S)NNC(=O)CCn1nc(C)c(Br)c1C | -3 | -8 | 45* | 5 | -13 | -16
CC(=O)Nc1ccc(NC(=O)CCC(=O)OCC(=O)c2ccc(C)c([N+](=O)[O-])c2)cc1 | -8 | -11 | 57* | 21* | 36* | 1
O=C(CN1C(=O)C2C3CC(C(Br)C3Br)C2C1=O)OCC(=O)c1cccc([N+](=O)[O-])c1 (stereo not given) | -7 | -12 | 61* | 18 | 38* | 14
COC(=O)CCC/C=C1/SCC(NC(=O)c2ccccc2)C1=O (stereo not given) | -1 | -6 | 33* | -15 | -372 | -49
C[n+]1c2n(c3ccccc31)N=C(c1cc(C(C)(C)C)c(O)c(C(C)(C)C)c1)CS2 | -1 | -6 | 32* | 19 | 51* | 16
CC(C)C[C@H]1CN=C(Nc2ccccc2)N1CCc1cccc(F)c1 | 4 | 0 | -1 | -9 | . | .

Assay outcomes (PubChem)
